From PubChem BioAssay AID463173 (ICCB-Longwood Screening Facility, Harvard Medical School, 2010)
The campaign covered roughly 52,000 compounds. About 4,300 (8.3%) were called active. The sample as a whole holds a higher share of actives than the screen did. Values without a mark were called inactive. No stated cut-off is given here; in the data, active means survival mostly below about 52% (no sharp cut-off); inactive means mostly above about 56%.

These molecules were tested on DeltatarO mutant (assay: growth inhibition of S. aureus wild type versus tarO mutant, primary screen, teichoic acid synthesis inhibitors, RN4220, OD600 (AID 463173)). Conditions: OD600, 18 h, hits give low values, screened at 18.75 µg/mL (by protocol).

Going from CCCc1cc(C(=O)Nc2c(C)nn(Cc3ccc(C)cc3)c2C)no1 to Cc1ccc(-n2nc(C)c3c(C(=O)NCc4ccc(F)cc4)cc(C)nc32)cc1, the survival rises from 73% to 83%.

Going from CC(C)c1ccc(-c2noc(C3CCCN(C(=O)c4ccccc4)C3)n2)cc1 (configuration not stated) to CCCC(=O)N1CCCC(c2nc(-c3ccc(C(C)C)cc3)no2)C1 (configuration not stated), the survival rises from 86% to 103%.

Compared with CN(C)c1ccc(CNc2nc(-c3ccco3)nn2C(=O)c2cccc([N+](=O)[O-])c2)cc1, O=C(CCS(=O)(=O)c1nc(-c2cccs2)cc(C(F)(F)F)n1)Nc1ccc(Br)cc1 is lower in survival: 66% for the first, 61% for the second.

Going from Cc1ccc(O)c(NC(=O)CCS(=O)(=O)c2nc(-c3cccs3)cc(C(F)(F)F)n2)c1 to COc1ccccc1-c1cc(C(F)(F)F)nc(S(=O)(=O)CCCC(=O)Nc2ccc(F)cc2F)n1, the survival rises from 51% to 67%.

Compared with COc1ccccc1-c1cc(C(F)(F)F)nc(S(=O)(=O)CCCC(=O)Nc2cc(OC)c(OC)c(OC)c2)n1, COc1ccccc1-c1cc(C(F)(F)F)nc(S(=O)(=O)CCCC(=O)Nc2ccc(F)c(Cl)c2)n1 is lower in survival: 134% for the first, 87% for the second.

Going from COc1ccccc1-c1cc(C(F)(F)F)nc(S(=O)(=O)CCCC(=O)Nc2ccccc2F)n1 to COC(=O)c1ccccc1NC(=O)CCCS(=O)(=O)c1nc(-c2ccccc2OC)cc(C(F)(F)F)n1, the survival rises from 70% to 87%.

First: COc1ccc(-c2cc(C(F)(F)F)nc(S(=O)(=O)CCCC(=O)Nc3ccccc3C(F)(F)F)n2)cc1OC
Second: COc1ccc(OC)c(NC(=O)c2cnn(-c3ccc(C)cc3)c2C2CCNCC2)c1
The survival of the first is lower: 70% for the first, 92% for the second.

First: CC(=O)Nc1ccc(NC(=O)c2cc(CN3CCCC3)on2)cc1
Second: Cc1cccc(C)c1NC(=O)C1CCN(S(=O)(=O)c2cccc3nsnc23)CC1
The survival of the first is higher: 96% for the first, 89% for the second.

COc1ccc(-n2c3c(cc(-c4nc(-c5ccc(Cl)cc5)cs4)c2=O)C(=O)CC(C)(C)C3)cc1Cl was tested, and the survival was 79%.

For CC(C)c1ccc(-c2noc(C3CCCN(C(=O)Cc4cccs4)C3)n2)cc1 (configuration not stated), the survival was 40% (active).
COc1ccccc1-c1cc(C(F)(F)F)nc(S(=O)(=O)CCCC(=O)Nc2cc(C)ccc2O)n1 was tested, and the survival was 47% (active).
For O=C(CCS(=O)(=O)c1nc(-c2cccs2)cc(C(F)(F)F)n1)Nc1cc(Br)ccc1O, the survival was 15% (active).
With COc1ccccc1-c1cc(C(F)(F)F)nc(S(=O)(=O)CCCC(=O)Nc2cc(Br)ccc2O)n1 the survival was 45% (active).
In the case of COc1ccc(NC(=O)CCCS(=O)(=O)c2nc(-c3ccccc3OC)cc(C(F)(F)F)n2)c(OC)c1, the survival was 46% (active).
